VACV mCherry inh: qHTS for Stage-Specific Inhibitors of Vaccinia Orthopoxvirus: mCherry Reporter Primary qHTS | Potency, µM (highest dose often 36.5 µM), for inactives: at the top dose activity change, negative = inhibition, most hits filed as inhibitors | hit rate 0.63% among 310,000 | Vaccinia virus mCherry reporter infection, fluorescence; calls by dose curve; tested in A549 cells; note: potency is the fitted concentration of half-maximal effect; % is set by controls: 0 for no effect and ±100 for the full control effect; nearly all actives have a fitted effect of over 35% in size
Giardia FBPA inh: qHTS Assay for Inhibitors of Fructose-1,6-bisphosphate Aldolase from Giardia Lamblia | A8B2U2 | purified Giardia FBPA | Potency, µM (doses to about 59.6 µM), inactives show top-dose activity, negative = inhibition, most hits filed as inhibitors | hit rate 0.71% among 290,000; note: potency is the fitted concentration of half-maximal effect; % is set by controls: 0 for no effect and ±100 for the full control effect; nearly all actives have a fitted effect of over 55% in size
Target sequence (A8B2U2 whole entry, looked up): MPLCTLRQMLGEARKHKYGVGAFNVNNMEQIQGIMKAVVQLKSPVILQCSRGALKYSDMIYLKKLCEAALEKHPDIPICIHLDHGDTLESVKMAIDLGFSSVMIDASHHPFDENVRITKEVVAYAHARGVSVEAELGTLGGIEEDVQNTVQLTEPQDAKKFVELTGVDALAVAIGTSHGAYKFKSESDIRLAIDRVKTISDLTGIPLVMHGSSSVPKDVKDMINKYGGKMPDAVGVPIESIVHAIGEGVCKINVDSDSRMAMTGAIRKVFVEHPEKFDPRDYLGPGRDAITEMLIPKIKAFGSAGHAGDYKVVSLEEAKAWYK
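Giardia FBPA (40 nM reagent) was preincubated 10 min at RT with compound (up to 57.5 uM final), then substrate plus GAPDH/TPI/NAD/arsenate coupling system with diaphorase/resazurin was added; resorufin fluorescence (525/598 nm) was read after 20 min.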
HCV inh: qHTS Assay for Inhibitors of Hepatitis C Virus (HCV). Huh7.5.1 HCVcc-Cre infection, luciferase reporter, 44 h. Potency, µM (doses to about 41.8 µM), without a hit: at the highest dose activity change, negative = inhibition, actives largely listed as inhibitors. AID 651820, 2012. hit rate 3.4% among 340,000; note: potency is the fitted concentration of half-maximal effect; % is set by controls: 0 for no effect and ±100 for the full control effect
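Infectious HCV cell culture screen: compound-treated cells (1,000/well, pre-plated 4 h) are infected with HCVcc-Cre at roughly 0.5 moi and grown 44 h. Infection is quantified by luciferase signal after 15 min substrate incubation at room temperature.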
Vaccinia Venus: qHTS for Stage-Specific Inhibitors of Vaccinia Orthopoxvirus: Venus Reporter Primary qHTS | hit rate 0.46% among 330,000 | AID 720580, 2013 | Vaccinia virus Venus reporter expression, fluorescence | Potency, µM (doses to about 36.5 µM), without a hit: top-dose activity change, negative = inhibition, usual class: inhibitors; calls by dose curve; tested in A549 cells; note: potency is the fitted concentration of half-maximal effect; % is set by controls: 0 for no effect and ±100 for the full control effect; nearly all actives have a fitted effect of over 30% in size
FMDV antiviral: High Throughput Screening for Foot and Mouth Disease Virus Antivirals. FMDV antiviral cell-based qHTS. Potency, µM (series often up to 57.9 µM), without a hit: top-dose activity change, negative = inhibition, hits mostly inhibitors. hit rate 1.2% among 410,000. AID 1159524, 2015; calls by dose curve; tested in HEK293T cells; note: read-out not given here; potency is the fitted concentration of half-maximal effect; % is set by controls: 0 for no effect and ±100 for the full control effect; nearly all actives have a fitted effect of over 45% in size
HCMV antiviral: qHTS Assay for inhibitors of the human cytomegalovirus (HCMV); activity change, negative = inhibition, % at 57.5 µM; hit rate 4.5% among 410,000; HFF cells, HCMV-luciferase reporter, 72 h; active compounds read low; in the data active = activity change below about -60%; inconclusive = no clear call, values can overlap the other calls; inactive = above about -39%; note: % is set by controls: 0 for no effect and ±100 for the full control effect
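Cell-based, HFFs, 1000 cells/well, 16 h 37C; cpds in DMSO + HCMV-luc, MOI 1 PFU/cell; 72 h 37C; OneGlo luminescence after 5 min RT; norm. to buffer vs Salinomycin 10uM.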
HCV inh confirm: qHTS Assay for Inhibitors of Hepatitis C Virus (HCV): Confirmation Assay for Cherry-picked Compounds; Potency, µM (top dose mostly 41.8 µM), without a hit: at the top dose activity, negative = inhibition, usual class: inhibitors; shares compounds with HCV inh; AID 720575, 2013; hit rate 78% among 640; HCVcc-Cre infectious virus cell assay, luciferase, inhibition; note: potency is the fitted concentration of half-maximal effect; nearly all actives have a fitted effect of over 80% in size
HCV cytotox: qHTS Assay for Inhibitors of Hepatitis C Virus (HCV): Cytotoxicity Counterscreen for Cherry-picked Compounds. Potency, µM (top dose mostly 41.8 µM), without a hit: top-dose activity change, negative = cytotoxicity, hits mostly inhibitors. HCV host cell line cytotoxicity counterscreen. shares compounds with HCV inh. hit rate 22% among 640;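 note: potency is the fitted concentration of half-maximal effect; 44 h compound exposure; % is set by controls: 0 for no effect and ±100 for the full control effect; nearly all actives have a fitted effect of over 55% in size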
Numbers without * were called inactive; i = inactive; ? = inconclusive; · = no result shown; [ ] = another dose, or the depositor's remark. Compounds with a hit are over-represented: about 7.5% of the library has one in this group of screens. Unless noted, calls come from the whole dose curve; as a rule, active = well fitted curve in the direction sought with a large enough effect; inconclusive = small, poorly fitted or top-dose-only effect, or another doubt; inactive = no such curve, though single readings can be large; an effect the other way counts as inactive or inconclusive.

SMILES	VACV mCherry inh	Giardia FBPA inh	HCV inh	Vaccinia Venus	FMDV antiviral	HCMV antiviral	HCV inh confirm	HCV cytotox
COc1ccc(CNc2ncnc3cc(Cl)ccc23)cc1	-24%	1%	8.9µM*	-22%	?	-65*	25µM*	?
CCOC(=O)c1ccc(NC(=S)N(CCCN2CCCC2)Cc2cccs2)cc1	-17%	1%	?	-16%	41%	-26	?	22%
COc1ccc(C(=O)NNC(=O)C(=O)N2CCCCC2)cc1OC	i	·	-6%	-8%	10%	0	·	·
CN1CCC(=C2c3ccccc3CCc3sccc32)CC1	?	-6%	?	-29%	?	·	3.1µM*	-23%
CCN(CC)CCOC(=O)C(c1ccccc1)C1CCCCC1 (centres undefined)	?	-2%	?	?	-23%	?	14µM*	14%
Cc1cccc(Nc2nc(-c3c(C)nc4ccccn34)cs2)c1	?	-28%	2.5µM*	?	·	-95*	14µM*	25µM*
N#C/C(=C\c1cc([N+](=O)[O-])c(N2CCCCC2)cc1N1CCCCC1)c1nn(-c2ccccc2)c(N)c1C#N	-12%	0%	?	-11%	-8%	29	10µM*	40%
CCOc1cccc2sc(N(CCCN(C)C)C(=O)c3ccc(S(=O)(=O)N(C)Cc4ccccc4)cc3)nc12	?	-9%	5µM*	?	?	?	14µM*	-29%
O=C(NC1CCS(=O)(=O)C1)/C(=C/c1ccco1)NC(=O)c1ccccc1 (centres undefined)	i	3%	7.1µM*	4%	-10%	-25	0%	18%
Cc1ccc(-c2cc(-c3ccc4c(c3)NC(=O)CO4)nc3c2COc2ccccc2-3)cc1	-17%	·	·	-17%	-17%	-2	·	·
Nc1ccccc1C#Cc1ccc([N+](=O)[O-])cc1	?	·	?	-9%	40%	114	1.8µM*	9%
CC(=O)Nc1cccc(OCCCNS(=O)(=O)c2ccc(C#N)cc2)c1	-17%	·	-21%	-6%	1%	-11	·	·
COc1ccc(S(=O)(=O)N2CCCCC2)cc1NC(=O)C1CC1C (centres undefined)	·	·	-13%	·	11%	?	·	·
COC(=O)c1cn(-c2ccccc2)nc1-c1ccc(OC)c(OC)c1	·	11%	7.9µM*	·	0%	-7	14µM*	50%
OC(COC(c1ccccc1)c1ccccc1)CN1CCN(c2cccc(Cl)c2)CC1 (centres undefined)	-30%	3%	?	-8%	-5%	11	·	·
CS(=O)c1nc(-c2ccc(Br)cc2)cc(-c2ccccc2)c1C#N (centres undefined)	?	-1%	5µM*	?	·	-98*	?	?
COc1cccc(NC(=O)Nc2ccc(Cc3ccncc3)cc2)c1	-18%	1%	?	-24%	-16%	?	?	4%
O=C(OCC12CC3CC(CC(C3)C1)C2)c1ccc(NCc2cc(O)ccc2O)cc1	?	·	1.6µM*	?	18µM*	-77*	4µM*	10µM*
CC1(C)SC(=S)N(/N=C/c2cccnc2)C1N(O)C(=O)NC1CCCCC1 (centres undefined)	i	-9%	7.9µM*	-4%	67%	1	11µM*	-14%
S=C(NCCCN1CCOCC1)N1CCN(c2nc(-c3ccc(Cl)cc3)cs2)CC1	·	0%	3.2µM*	·	13µM*	-91*	7µM*	28µM*
Cc1ccc(OCCCCNC(C)(C)C)c([N+](=O)[O-])c1	-13%	-18%	?	-9%	-21%	-13	·	·
O=C(NC1CCCCC1)c1nc(C2CCNCC2)oc1-c1ccccc1	i	·	·	-2%	-13%	0	·	·
Cc1c2ccccc2nc2c(F)c(NCCO)c(F)c(F)c12	-1%	?	?	-2%	44%	64	·	·
CC(=O)C1=C(C)N(Cc2ccc(Br)cc2)C(=S)NC1c1cccc(Cl)c1 (centres undefined)	·	·	·	·	·	-13	·	·
CCCCN(C(C)=O)c1ccc2c(c1)C1CC2CCN1C(=O)OCc1ccccc1 (centres undefined)	?	·	3.5µM*	?	40µM*	?	4µM*	7.9µM*
SMILES	VACV mCherry inh	Giardia FBPA inh	HCV inh	Vaccinia Venus	FMDV antiviral	HCMV antiviral	HCV inh confirm	HCV cytotox
CNCCOc1ccc(Cl)c(Cl)c1	-23%	?	?	-17%	-10%	-20	-17%	43%
Cn1c(=O)c2c(nc(SCC(=O)NCc3ccc4c(c3)OCO4)n2Cc2ccc(F)cc2)n(C)c1=O	-3%	0%	?	-5%	-23%	-36	14µM*	26%
Brc1cc(Br)c[n+](CCc2ccccc2)c1	0%	·	·	-9%	·	·	·	·
Cn1c(=O)c2c(nc(SCC(=O)NCc3ccc4c(c3)OCO4)n2Cc2ccccc2)n(C)c1=O	·	-1%	2%	-23%	0%	-18	?	13%
COc1ccc(OC)c(CCNC(=O)c2ccc3[nH]c(C)c(C)c3c2)c1	i	·	·	0%	-19%	0	·	·
C=C1[C@H](C)CN[C@H]1CCO	-25%	·	55%	?	-10%	-26	·	·
Cc1ccc(C2=NCCn3c2c2ccc([N+](=O)[O-])cc2[n+]3[O-])cc1	?	·	?	?	45%	17	22µM*	30%
CN1CCc2nc(SCCOc3ccccc3)c(C#N)cc2C1	i	-10%	3.5µM*	-6%	·	0	?	6%
CC(C)(C)c1cc[n+](C2=C([O-])c3ccccc3C(=O)/C2=N\S(=O)(=O)c2cccs2)cc1	?	?	2.8µM*	?	8.9µM*	-100*	25µM*	?
Cc1ccnc(NC(=O)CCCOc2cc(=O)n(C)c3ccccc23)c1	?	-3%	3.5µM*	?	4%	-101*	7.9µM*	?

From PubChem BioAssay
